# Measured values: PubChem BioAssay
# Where “and” joins values, the source holds several entries; their conditions need not be identical. Equal values may be shown once. Records with an inconclusive call do not appear. Calls of active or inactive are those of the source. Unless noted, no stated cut-off is given here; in the data, active means inhibition above about 80%; inactive means the rest.
# What was measured:
# [1] = growth inhibition of DIPG glioma cells, dose response, cell-based, SU-DIPG-XIII, MIPE5.0, CellTiter-Glo, qHTS (AID 1347064; cut-off not given, nearly all actives have AC50 up to about 23 µM;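 on AC50: cells exposed to compound for 48 hours before the viability read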); conditions: SU-DIPG-XIII viability, CellTiter-Glo ATP luminescence
# [2] = viability loss in pontine glioma line – cell-based, SU-DIPG-XXV, MIPE5.0, CellTiter-Glo, qHTS, dose response (AID 1347065; cut-off not given, nearly all actives have AC50 up to about 26 µM;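 further: cells exposed to compound for 48 hours before ATP readout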); conditions: CellTiter-Glo ATP luminescence
# [3] = JHH-DIPG-1 glioma cell viability, MIPE5.0 library, CellTiter-Glo luminescence, qHTS (AID 1347067; cut-off not given, nearly all actives have AC50 up to about 26 µM;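 further: cells exposed to compound for 48 hours before readout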); conditions: JHH-DIPG-1 glioma viability, CellTiter-Glo ATP luminescence
# [4] = SU-DIPG-XXV glioma cell viability, MIPE5.0 library, qHTS (AID 1347068; cut-off not given, nearly all actives have IC50 up to about 30 µM;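 on IC50: cells exposed to compound for 48 hours before viability readout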)
# [5] = LFS_MB_P medulloblastoma growth inhibition, cell-based, chromothripsis tumors, cisplatin or BGB combos (AID 1671449); conditions: LFS_MB_P medulloblastoma cells;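 further: cells exposed for 96 hours; 0% = vehicle DMSO and 100% = killing by high DMSO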
# [6] = HDN33 neuroblastoma growth inhibition, cell-based, chromothripsis tumors, cisplatin or BGB combos (AID 1671450); conditions: HDN33 neuroblastoma cells, stronger effect = higher value;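 further: cells exposed to compound for four days; 0% = vehicle DMSO and 100% = cell killing by high DMSO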
# [7] = ICB984 medulloblastoma cell growth inhibition, synergistic combos for chromothripsis tumors, cisplatin or BGB combos (AID 1671451; call rule not given here;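 further: cells exposed for 96 hours before readout; 0% = vehicle DMSO and 100% = killing by high DMSO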); conditions: ICB984 medulloblastoma cells, drug combinations, stronger effect = higher value
# [8] = LFS_MB_1R medulloblastoma cell growth inhibition, synergistic combos for chromothripsis tumors, cisplatin or BGB combos (AID 1671452); conditions: LFS_MB_1R medulloblastoma cells, stronger effect = higher value;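 further: cells exposed for 96 hours before readout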
# [9] = HTB85 osteosarcoma cell growth inhibition, synergistic combos for chromothripsis tumors, BGB or cisplatin IC20 combos (AID 1671453); conditions: HTB85 osteosarcoma cells, drug combinations, stronger effect = higher value;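 further: cells exposed for 96 hours before readout; 0% = vehicle DMSO and 100% = high DMSO killing control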
# [10] = CRL2098 osteosarcoma cell growth inhibition, synergistic combos for chromothripsis tumors, BGB or cisplatin IC20 combos (AID 1671454); conditions: CRL2098 osteosarcoma cells, drug combinations, stronger effect = higher value;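 further: cells exposed for 96 h before readout; 0% = vehicle DMSO and 100% = killing by high DMSO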
# [11] = HD-MB03 medulloblastoma cell growth inhibition, synergistic combos for chromothripsis tumors, BGB or cisplatin IC20 combos (AID 1671455; in the data active means inhibition above about 83%;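 further: 0% = vehicle DMSO and 100% = high DMSO as cytotoxic control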); conditions: HD-MB03 medulloblastoma cells, stronger effect = higher value
# [12] = UWB1.289 ovarian carcinoma cell growth inhibition, synergistic combos for chromothripsis tumors, BGB or cisplatin combos (AID 1671456); conditions: UWB1.289 ovarian carcinoma cells, stronger effect = higher value;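 further: cells exposed to compound for four days; 0% = vehicle DMSO and 100% = killing by high DMSO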
# [13] = LFS_MB_2R medulloblastoma cell growth inhibition, synergistic combos for chromothripsis tumors, cisplatin combos (AID 1671457); conditions: LFS_MB_2R medulloblastoma cells, stronger effect = higher value;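 further: cells exposed to compound for four days before readout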
# [14] = MDA-MB-436 breast carcinoma cell growth inhibition, synergistic combos for chromothripsis tumors, BGB or cisplatin combos (AID 1671458; call rule not given here;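 further: cells exposed for 96 hours; 0% = vehicle DMSO and 100% = killing by high DMSO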); conditions: MDA-MB-436 breast carcinoma growth inhibition, drug combinations, stronger effect = higher value
# [15] = UWB1.289_BRCA1 ovarian cancer growth, cell-based, BGB or cisplatin combinations (AID 1671459); conditions: UWB1.289 BRCA1 ovarian carcinoma, drug combinations, stronger effect = higher value
# [16] = human astrocyte viability loss, single and combined drugs, cytotoxicity control for chromothriptic childhood tumor combination screen, cell-based, BGB or cisplatin IC20 combos (AID 1671460); conditions: Human astrocytes, drug combinations, stronger effect = higher value;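 further: cells exposed to compounds for 96 hours before viability readout; 0% = vehicle and 100% = killing control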
# [17] = growth inhibition of BT084 medulloblastoma cells, cell-based, ICGC_MB145, cisplatin and BGB IC40 combos (AID 1671461); conditions: drug combinations, stronger effect = higher value;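 further: cells exposed to drugs for 96 hours; 0% = vehicle DMSO and 100% = high DMSO full killing control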
# [18] = growth inhibition of RCMB18 medulloblastoma cells, cell-based, cisplatin and BGB IC40 combos (AID 1671462); conditions: stronger effect = higher value;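 further: cells exposed to compound for four days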
# [19] = growth inhibition of CRL1545 osteosarcoma cells, cell-based, cisplatin and BGB IC20 combos (AID 1671464); conditions: stronger effect = higher value;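 further: cells exposed to compound for 96 hours before readout; 0% = vehicle DMSO and 100% = high DMSO killing control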
# [20] = sensitizers of A549 cells to miR-34 induction, primary screen, imaging, A549 dox-inducible miR-34, nuclei and caspase counts (AID 1347080;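 active means compounds whose cell count with miR-34 switched on is under 0.7 times the count with it off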); conditions: A549 miR-34 inducible, Hoechst nuclei count, 48 h
# [21] = survival rescue of mitochondrial mutant cells in low glucose, primary screen, MELAS cybrids, Rieske KO mouse fibroblasts, CellTiter-Glo (AID 1508586;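 active means mean z-score across replicates of 1.96 or higher in either the MELAS or the Rieske mutant cell line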;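 further: z relative to plate mean and SD of compound and empty wells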)
# [22] = viability rescue of complex I mutant cybrids, primary screen, cell-based, galactose medium, ATP luminescence (AID 1645843;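 active means z-score of at least 1.8 in each of two replicates, scored against plate mean and spread of sample wells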;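 further: positive z means more ATP and so rescue of galactose-driven cybrid death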); conditions: complex I mutant cybrid cells, 72 h, stronger effect = higher value
# [23] = SU-DIPG-VI glioma cell viability, MIPE4.0 library, CellTiter-Glo luminescence, qHTS (AID 1347066; cut-off not given, nearly all actives have AC50 up to about 30 µM;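 further: cells exposed to compound for 48 hours before readout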); conditions: CellTiter-Glo ATP luminescence
# [24] = measured here: combination with BGB IC40, at 0.05 µM
# [25] = measured here: with BGB IC20 combination, at 0.5 µM
# [26] = measured here: with cisplatin IC20 combination, at 0.5 µM
# [27] = measured here: combination with cisplatin, at 0.5 µM
# [28] = measured here: combination with cisplatin, at 5 µM
# [29] = stronger effect = lower value, cell number ratio, induced over uninduced
# [30] = measured here: relative caspase fold change +Dox/-Dox
# [31] = measured here: total cells with miR-34 induction, stronger effect = lower value
# [32] = measured here: total cells without miR-34 induction
# [33] = MELAS cybrid survival, CellTiter-Glo 48 h, stronger effect = higher value
# [34] = Rieske KO mouse fibroblast survival, CellTiter-Glo 72 h
structure (smiles),measurement,setting,value
c1cc(Nc2cc(C3CC3)[nH]n2)nc(Nc2ccc3nc[nH]c3c2)n1,AC50,[1],0.468 µM (active)
same,AC50,[2],0.59 µM (active)
same,AC50,[3],0.742 µM (active)
same,IC50,[4],1.48 µM (active)
same,inhibition,"[5]; at 0.5 µM, stronger effect = higher value",-28.9% (inactive)
same,inhibition,"[5]; measured here: combination with BGB IC20, at 0.005 µM",-28.7%
same,inhibition,"[5]; measured here: combination with BGB IC40, at 0.005 µM",66.9%
same,inhibition,[5]; [24],3.2%
same,inhibition,"[5]; measured here: combination with cisplatin, at 0.5 µM, stronger effect = higher value",-45.7%
same,inhibition,"[5]; measured here: combination with cisplatin, at 5 µM, stronger effect = higher value",97.7%
same,inhibition,"[6]; BGB combo, at 5 µM",80.3%
same,inhibition,[6]; at 0.5 µM,13.6% (inactive)
same,inhibition,"[6]; cisplatin combo, at 5 µM",56.8%
same,inhibition,[6]; [25],15.5%
same,inhibition,[6]; [26],11.8%
same,inhibition,"[6]; single agent, at 5 µM",65%
same,inhibition,"[7]; BGB IC20 combo, at 0.005 µM",91.8%
same,inhibition,"[7]; BGB IC40 combo, at 0.005 µM",91.5%
same,inhibition,"[7]; BGB IC40 combo, at 0.05 µM",101%
same,inhibition,[7]; at 0.5 µM,-13.7% (inactive)
same,inhibition,"[7]; cisplatin combo, at 0.05 µM",102%
same,inhibition,"[7]; cisplatin combo, at 0.5 µM",-28%
same,inhibition,"[7]; cisplatin combo, at 5 µM",-12.8%
same,inhibition,"[7]; measured here: 5 uM single agent, at 5 µM",-7.27%
same,inhibition,[8]; at 0.5 µM,96.2% (active)
same,inhibition,[8]; [24],10.7%
same,inhibition,[8]; [27],97.7%
same,inhibition,[8]; [28],98.3%
same,inhibition,[9]; at 0.5 µM,92.1% (active)
same,inhibition,"[9]; measured here: with BGB IC20, at 0.5 µM",97.4%
same,inhibition,"[9]; measured here: with BGB IC20, at 5 µM",98.4%
same,inhibition,"[9]; measured here: with cisplatin IC20, at 0.5 µM",83.5%
same,inhibition,"[9]; measured here: with cisplatin IC20, at 5 µM",99.3%
same,inhibition,"[9]; single agent, at 5 µM",99.5%
same,inhibition,[10]; at 0.5 µM,28.9% (inactive)
same,inhibition,"[10]; measured here: combination with BGB at IC20, at 0.5 µM",57.3%
same,inhibition,"[10]; measured here: combination with cisplatin at IC20, at 0.5 µM",27.4%
same,inhibition,[11]; at 0.5 µM,31.9% (inactive)
same,inhibition,"[11]; measured here: combo with BGB at IC20, at 0.5 µM",43.7%
same,inhibition,"[11]; measured here: combo with cisplatin at IC20, at 0.5 µM",6.87%
same,inhibition,[12]; at 0.5 µM,67.4% (inactive)
same,inhibition,"[12]; measured here: inhibition with BGB combination, at 0.05 µM",37.1%
same,inhibition,"[12]; measured here: inhibition with cisplatin combination, at 0.05 µM",-9.86%
same,inhibition,[13]; at 0.5 µM,80.7% (active)
same,inhibition,[13]; [27],87.3%
same,inhibition,[13]; [28],91.1%
same,inhibition,[14]; at 0.5 µM,23.1% (inactive)
same,inhibition,"[14]; measured here: BGB combination, at 0.5 µM",22.4%
same,inhibition,"[14]; measured here: BGB combination, at 5 µM",75.1%
same,inhibition,"[14]; measured here: cisplatin combination, at 0.5 µM",5.08%
same,inhibition,"[14]; measured here: cisplatin combination, at 5 µM",88.8%
same,inhibition,"[15]; BGB combination, concentration series, at 5 µM",73.5%
same,inhibition,[15]; at 0.5 µM,79.3% (inactive)
same,inhibition,"[15]; cisplatin combination, concentration series, at 5 µM",72.2%
same,inhibition,[16]; at 0.5 µM,14.6% (inactive)
same,inhibition,"[16]; measured here: combo with BGB IC20, at 0.5 µM",33.6%
same,inhibition,"[16]; measured here: combo with cisplatin IC20, at 0.5 µM",-4.62%
same,inhibition,[17]; at 0.5 µM,44.8% (inactive)
same,inhibition,"[17]; cisplatin combination, at 0.5 µM",31.8%
same,inhibition,"[17]; cisplatin combination, at 5 µM",-81%
same,inhibition,"[17]; measured here: BGB IC40 combination 0.05 uM, at 0.05 µM",-10.1%
same,inhibition,"[17]; single agent, at 5 µM",22.9%
same,inhibition,[18]; at 0.5 µM,73.8% (inactive)
same,inhibition,"[18]; cisplatin combo, at 5 µM",83.5%
same,inhibition,"[18]; measured here: BGB IC40 combination, at 0.05 µM",22.4%
same,inhibition,[18]; [27],76.4%
same,inhibition,"[18]; single agent, at 5 µM",84.3%
same,inhibition,[19]; at 0.5 µM,-7.32% (inactive)
same,inhibition,[19]; [25],-9.54%
same,inhibition,[19]; [26],-7.92%
same,inhibition,"[19]; single agent, at 0.05 µM",-26.3%
same,inhibition,"[19]; single agent, at 5 µM",81.3%
Cc1cc(O[C@@H](CCC(F)(F)F)c2ccc(C(=O)NCCC(=O)O)cc2)cc(C)c1-c1ccc(C(C)(C)C)cc1,AC50,[1],11.8 µM (active)
same,AC50,[2],9.34 µM (active)
same,IC50,[4],8.33 µM (active)
Cc1nnc(C(C)C)n1C1CC2CCC(C1)N2CCC(NC(=O)C1CCC(F)(F)CC1)c1ccccc1 (stereo not given),outcome,[1],inactive
same,outcome,[2],inactive
same,outcome,[3],inactive
same,outcome,[4],inactive
same,fold change,[20]; [29],0.913 (inactive) and 0.876 (inactive)
same,fold change,[20]; [30],0.655 and 0.632
same,cell count,[20]; [31],8280 and 7990
same,cell count,[20]; [32],9060 and 9120
same,z-score,[21]; [33],0.322 (inactive) and -0.218 (inactive)
same,z-score,[21]; [34],-0.412 and -0.846
same,z-score,[22],0.505 (inactive)
CN(C)Cc1cccc(N=C(c2ccccc2)c2c(O)[nH]c3cc(C(=O)N(C)C)ccc23)c1,outcome,[1],inactive
same,outcome,[23],inactive
same,IC50,[4],18.6 µM (active)
same,fold change,[20]; [29],0.785 (inactive)
same,fold change,[20]; [30],1.01
same,cell count,[20]; [31],3180
same,cell count,[20]; [32],4050
same,z-score,[21]; [33],-0.347 (inactive)
same,z-score,[21]; [34],0.635
Cn1cc(-c2cnc3ccc4ccc(CS(=O)(=O)NCc5ccccn5)cc4c(=O)c3c2)cn1,outcome,[1],inactive
same,outcome,[2],inactive
same,outcome,[4],inactive
Cc1nc2ccc(C(=O)N3CCC4(CC3)CC(=O)c3c(cnn3C(C)C)C4)cc2[nH]1,outcome,[1],inactive
same,outcome,[3],inactive
